The results in this text go back to PubChem BioAssay AID435005 (Broad Institute, 2010).

Each structure is given as a SMILES string. In all, about 300,000 compounds went through this assay and about 2,400 (0.8%) were called active. This is one part of a sample in which actives are shown more often than they occur.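 Rule for the calls: active = Every replicate reaches about 75%, or at least half do and their mean reaches it too (limit read from the data); inconclusive = At least half of replicates reach the limit but their mean does not; inactive = Under half of replicates reach the limit.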

The nature of this assay: INS-1E beta cell survival under cytokines – luminescence, primary screen (AID 435005).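 Note: 0% = cytokine-treated negative control wells and 100% = positive control rescue; higher means more ATP so stronger rescue from cytokine killing.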 The settings on record: INS-1E cytokine-induced death, ATP luminescence, 48 h; stronger effect = higher value; percent of positive-control rescue, neutral wells zero; concentration not given here.
Consider `O=C(Nc1cccc(S(=O)(=O)N2CCCC2)c1)c1cncc(Br)c1`, for which the protection from apoptosis is -6.13% (inactive).

As for `Cc1ccc(-c2c[n+](CC(=O)Nc3ccccc3)c3n2CCC3)cc1`, the protection from apoptosis is -4.97% (inactive).

In the case of `COc1cccc(/C=N/Nc2cc(C)nc(-c3ccccc3O)n2)c1O`, the protection from apoptosis is 83.1% (active).

Take `O=S(=O)([N-]c1nc2ccccc2nc1-[n+]1ccc(Cc2ccccc2)cc1)c1ccc(Br)s1`: the protection from apoptosis was 118% (active).

With `O=[N+]([O-])c1ccc(O)c(/C=N/Nc2ccccc2[N+](=O)[O-])c1`, the protection from apoptosis was 36.9% (inactive).

Take `O=C(NCCc1ccco1)c1ccc(OCc2cn3ccccc3n2)cc1`: the protection from apoptosis was 1.94% (inactive).

For the compound `COc1ccccc1S(=O)(=O)NCc1ccc(C(=O)N(C)Cc2ccc(F)cc2)cc1`, the protection from apoptosis is -4.62% (inactive).

Regarding `CCOC(=O)[C@H]1[C@H]2COc3cc(OC)ccc3[C@@H]2N2C(=O)CN(Cc3ccc(Cl)cc3)C(=O)[C@@]12C`, the protection from apoptosis is -0.794% (inactive).

As to `COc1ccc(NC(=O)CN(C)C(=O)c2cc(C3CC3)nn2-c2ccccc2)cc1`, the protection from apoptosis is -6.53% (inactive).

In the case of `C[C@H](CO)N1C[C@H](C)[C@@H](CN(C)S(=O)(=O)c2ccc(F)cc2)Oc2ccc(NC(=O)CCC(F)(F)F)cc2C1=O`, the protection from apoptosis was -4.6% (inactive).

On to `Cc1ccc(NC(=O)C2CCC(C(C)(C)C)CC2)cc1S(=O)(=O)N1CCOCC1` (centres undefined), for which the protection from apoptosis was 6.89% (inactive).

In the case of `CN(Cc1ccc(CNC[C@H]2O[C@@H](n3cnc4c(N)ncnc43)[C@H](O)[C@@H]2O)o1)S(C)(=O)=O`, the protection from apoptosis was -10.1% (inactive).

For `O=C(Nc1nnc(-c2ccccc2)o1)c1cccc(S(=O)(=O)N2CCOCC2)c1`, the protection from apoptosis was 5.19% (inactive).

As to `CC1CCCC(C)N1C(=O)COC(=O)COc1ccccc1C#N` (centres undefined), the protection from apoptosis was -0.693% (inactive).

Regarding `C=CC[C@H](CC(=O)NCCO)C(=O)N[C@@H](COC(=O)[C@@H](CC=C)Cc1ccc(F)cc1)Cc1c[nH]c2ccccc12`, the protection from apoptosis was 6.33% (inactive).

For the compound `CC(C)NC(=O)Nc1cccc2c1O[C@H](CN(C)S(=O)(=O)c1cccs1)[C@@H](C)CN([C@H](C)CO)C2=O`, the protection from apoptosis was -19% (inactive).

For the compound `CCCCCCc1ccc(O)cc1O`, the protection from apoptosis was -5.91% (inactive).

Regarding `COc1ccc2nc3n(c(=O)c2c1)-c1ccc(Cl)cc1C(=O)NC3Cc1ccccc1` (centres undefined), the protection from apoptosis is 5.15% (inactive).

For the compound `Cc1onc(-c2c(F)cccc2Cl)c1C(=O)OCC(=O)N1C(C)CCCC1C` (centres undefined), the protection from apoptosis is 1.7% (inactive).

With `CCc1cccc(CC)c1NC(=S)Nc1ccc2cn[nH]c2c1`, the protection from apoptosis is -5.93% (inactive).

For `O=C(CN1C(=O)NC2(CCCCCC2)C1=O)Nc1ccc([N+](=O)[O-])cc1`, the protection from apoptosis is 0.997% (inactive).

With `CCOC(=O)Cn1c(-c2cccnc2Cl)nc2ccccc21`, the protection from apoptosis was -2.69% (inactive).

For the compound `COc1ccc(C2CC(c3ccc(C)cc3)Nc3nc(N)nn32)cc1` (centres undefined), the protection from apoptosis is -2.94% (inactive).

Take `O=C(NCCOc1cccnc1)c1ccc(OC2CCN(Cc3ccccn3)CC2)cc1`: the protection from apoptosis is 120% (active).

`CCn1nc(C(=O)NNS(=O)(=O)c2cc(/C=C/C(=O)O)cc(OC)c2OC)c2ccccc2c1=O`: the protection from apoptosis is 0.598% (inactive).

`CCc1ccc(-c2nn(-c3ccccc3)cc2CSC(=N)N)cc1`: the protection from apoptosis is 89.4% (active).

For `COc1cccc(NC(=O)NCc2ccc(F)cc2)c1`, the protection from apoptosis is -3.25% (inactive).

In the case of `COc1ccc(N2CCN(C(C)=C3C(=O)c4ccccc4C3=O)CC2)cc1`, the protection from apoptosis was -2.02% (inactive).

Regarding `COc1ccccc1-c1sc2ccccc2c1C#CC1(O)CCCCC1`, the protection from apoptosis is -12% (inactive).

Consider `COc1ccc(NC(=O)CN(C)CC(=O)Nc2cccc(C(F)(F)F)c2)cc1`, for which the protection from apoptosis is -3.94% (inactive).

Take `Oc1c(CN2CCN(c3ccc(F)cc3)CC2)cc(Cl)c2cccnc12`: the protection from apoptosis was 111% (active).

Consider `COc1ccccc1/C=N/Nc1nc(C)c(C(C)=O)s1`, for which the protection from apoptosis is 1.33% (inactive).

On to `O=C(N/N=C/c1ccccc1O)/C(=C/c1ccccc1)CCO`, for which the protection from apoptosis is 85.8% (active).

Take `COC(=O)c1sc(-c2ccc(C(C)(C)C)cc2)cc1NC(=O)/C=C/C(=O)O`: the protection from apoptosis is 99.2% (active).

Turning to `O=C(Nc1cccc(S(=O)(=O)NC2=NCCC2)c1)c1ccc(F)cc1F`, the protection from apoptosis was -5.38% (inactive).

In the case of `CN(Cc1cccnc1)C(=O)c1cc(COc2ccc3ncccc3c2)on1`, the protection from apoptosis is 101% (active).

As for `O=C(OCCN1C(=O)c2ccccc2C1=O)[C@@H]1CC(O)CN1S(=O)(=O)c1ccccc1[N+](=O)[O-]` (some centres undefined), the protection from apoptosis is 4.37% (inactive).

Consider `Cc1ccc(S(=O)(=O)N2CCN(C(=O)Cn3c(=O)cnc4ccccc43)CC2)c(C)c1`, for which the protection from apoptosis was 3.1% (inactive).

Consider `Cc1ccc(C(=O)O)cc1NC(=O)c1ccc(Cn2nc(C)c(Cl)c2C)o1`, for which the protection from apoptosis is 1.11% (inactive).

On to `CSc1ncc(Sc2ccccc2)c(C(=O)O)n1`, for which the protection from apoptosis was -2.15% (inactive).

Consider `COc1cc(C(=O)NC2CCN(C)CC2)ccc1Nc1ncc2c(n1)N(C1CCC(O)CC1)CCC(=O)N2C` (centres undefined), for which the protection from apoptosis was -0.596% (inactive).

As to `COc1cc(OC)cc(C(=O)NNC(=O)Cc2cccs2)c1`, the protection from apoptosis was -2.67% (inactive).

For the compound `CN(c1ccccc1)S(=O)(=O)c1cc(C(=O)N2CCN(c3ncccn3)CC2)ccc1Cl`, the protection from apoptosis was -2.6% (inactive).

Take `O=C(CC1SCCNC1=O)Nc1ccc(Cl)c(Cl)c1` (centres undefined): the protection from apoptosis is 0.331% (inactive).

For `COc1cc(NC(=O)c2ccccc2NS(=O)(=O)c2ccc(Cl)s2)cc(OC)c1`, the protection from apoptosis is 111% (active).

For the compound `Oc1ccccc1CN1CCN(C(c2ccccc2)c2ccccc2)CC1`, the protection from apoptosis is 0.217% (inactive).

With `CN(c1ccccc1)S(=O)(=O)c1cccc(NC(=O)Cc2ccc(Cl)cc2)c1`, the protection from apoptosis was 14.2% (inactive).

For `COc1cc(OC)cc(-c2cc3ccc(F)cc3cn2)c1`, the protection from apoptosis is 3.7% (inactive).

Consider `C=CCC[C@H](Cc1ccc(F)cc1)C(=O)OC[C@@H](NC(=O)[C@@H](CC=C)CC(=O)N[C@H](CO)Cc1ccccc1)C(C)(C)C`, for which the protection from apoptosis was 5.28% (inactive).

With `C/C(=N\NC(=O)Cc1ccc(F)cc1)c1ccc(F)cc1`, the protection from apoptosis is -1.1% (inactive).

With `COc1cccc(OCCCN2CCCCCC2)c1`, the protection from apoptosis is -3.45% (inactive).

Consider `CCC(CO)Oc1cc(NC(=O)c2cccc(F)c2)c2ncn(C(C)C)c2c1` (centres undefined), for which the protection from apoptosis was -0.224% (inactive).

For `O=C(Nc1ccccc1)N1CCC(C(=O)N2CCN(Cc3ccccc3)CC2)CC1`, the protection from apoptosis is -2.8% (inactive).

Turning to `O=C(CC(O)(C(F)(F)F)C(F)(F)F)Nc1ccc(Cl)c(Cl)c1`, the protection from apoptosis was 105% (active).

As for `C/C(N)=C(/C#N)C(=O)COC(=O)c1cc(-c2ccccc2)nc2ccc(Br)cc12`, the protection from apoptosis was 7.58% (inactive).

In the case of `O=C(Cc1nc2ccccc2[nH]c1=O)c1ccc(Cl)cc1`, the protection from apoptosis was -0.338% (inactive).

As for `O=C(N/N=C/c1ccc([N+](=O)[O-])o1)c1cn(-c2ccccc2)nc1-c1ccc(F)cc1`, the protection from apoptosis was -1.79% (inactive).

For `O=C(COc1ccccc1F)NNC(=O)c1cc(Br)ccc1Cl`, the protection from apoptosis was 4.16% (inactive).

For the compound `Cc1cccc(N=C2NN=C(c3c[nH]c4ccccc34)CS2)c1`, the protection from apoptosis was 22.1% (inactive).

For `COC(=O)[C@]1(Cc2ccccc2)N[C@H](CN(C)S(=O)(=O)c2ccc(OC(F)(F)F)cc2)[C@@H]2C(=O)N(C)C(=O)[C@@H]21`, the protection from apoptosis was -3.66% (inactive).

Regarding `CCOc1ccc(NC(=O)CCC(=O)N/N=C/c2ccc([N+](=O)[O-])s2)cc1`, the protection from apoptosis was -9.66% (inactive).

As for `CC(C)(C)Nc1nc(-c2ccccn2)nc2ccccc12`, the protection from apoptosis is 118% (active).

As for `CCCCCCSc1ccc([C@@H]2[C@H]3C(=O)N(CC)C(=O)[C@H]3[C@]3(C(=O)OC)CCCCN23)cc1`, the protection from apoptosis is 2.19% (inactive).

Take `COc1ccc(N(C(=O)c2cccnc2)S(=O)(=O)c2ccc(OC)c(OC)c2)cc1`: the protection from apoptosis was -3.31% (inactive).

Regarding `CN(C(=O)c1cccc(NC(=O)Cc2ccc([N+](=O)[O-])cc2)c1)C1CCC1`, the protection from apoptosis is -5.07% (inactive).

As to `CC1Cc2ccccc2N1C(=O)CSc1nc2ccccc2o1` (centres undefined), the protection from apoptosis is 104% (active).

`CCOc1ccc(S(=O)(=O)N2CCCCC2)cc1NC(=O)CN1CCCC1c1cccs1` (centres undefined): the protection from apoptosis is 108% (active).

`O=C(/C=C/c1cccc([N+](=O)[O-])c1)N1CCN(Cc2ccccc2)CC1`: the protection from apoptosis is -1.33% (inactive).

As to `Oc1ccc(/C=N/NC2=NCCCCC2)c(O)c1`, the protection from apoptosis was -2.33% (inactive).

`CCCCCCSc1ccc(-c2nc3ccc(Cl)cn3c2NCc2ccccc2)cc1`: the protection from apoptosis is -14.3% (inactive).

`O=C(CCCO)N/N=C/c1cc(Br)ccc1O`: the protection from apoptosis was 2.57% (inactive).

In the case of `COc1ccccc1NC(=O)CCCc1c[nH]c2ccccc12`, the protection from apoptosis was 6.21% (inactive).

In the case of `CC(C)(C)OC(=O)C[C@H]1C/C=C\C[C@@H](CC(=O)N[C@H](CO)Cc2ccccc2)C(=O)NC[C@@H](c2ccccc2)OC1=O`, the protection from apoptosis was 6.61% (inactive).

Regarding `Cc1cc(NS(=O)(=O)c2ccc(NC(=O)c3cccnc3)cc2)nc(C)n1`, the protection from apoptosis is -3.28% (inactive).

With `COc1ccc(Cc2nnc(N/N=C/c3ccccc3O)[nH]c2=O)cc1OC`, the protection from apoptosis was 85.2% (active).

As to `CCOCCCNc1nc(-c2ccccc2)nc2ccccc12`, the protection from apoptosis was 4.15% (inactive).

Consider `CCn1nc(C(=O)Nc2ccc(N3CCOCC3)cc2)c2ccccc2c1=O`, for which the protection from apoptosis is -0.317% (inactive).

Take `O=S(=O)(c1ccc(SCc2ccccc2)nc1)N1CCCCCC1`: the protection from apoptosis was -5.69% (inactive).

For the compound `O=C(/C(=C/c1cccc(Cl)c1)c1nc2ccccc2[nH]1)c1ccccc1`, the protection from apoptosis was 101% (active).

For `O=[N+]([O-])/C=C/c1ccc2c(ccn2Cc2ccccc2)c1`, the protection from apoptosis is 102% (active).

Consider `CC(OC(=O)c1c(F)cccc1F)C(=O)NCCC1=CCCCC1` (centres undefined), for which the protection from apoptosis is -3.37% (inactive).

`C#CCOCCOCCOCCNc1nc(N2CCN(C(=O)[C@H](CCCN=C(N)N)n3cc(C(N)[C@@H](C)CC)nn3)CC2)nc(N2CCN(C(=O)[C@H](CO)n3cc([C@@H](N)C(C)C)nn3)CC2)n1` (some centres undefined): the protection from apoptosis was -10.4% (inactive).

Consider `Cc1nc2ccc(NC(=O)c3cccc(S(=O)(=O)N4CCOCC4)c3)cc2s1`, for which the protection from apoptosis is -1.06% (inactive).

Turning to `Cc1cccc(-c2nc(Nc3ccc(O)cc3)c3ccccc3n2)c1`, the protection from apoptosis was -3.47% (inactive).

In the case of `C=CCC[C@H](Cc1ccc(F)cc1)C(=O)OC[C@H](C)NC(=O)[C@H](CC=C)CC(=O)N(CCO)Cc1ccccc1`, the protection from apoptosis was 2.93% (inactive).

`CCN1/C(=C\c2ccc3ccccc3[n+]2CC)Sc2cc(C)ccc21`: the protection from apoptosis was 106% (active).

`COc1ccccc1NC(=O)COC(=O)CNC(=O)C1CCCCC1`: the protection from apoptosis was -4.98% (inactive).

With `C=CCC[C@@H](Cc1ccc(F)cc1)C(=O)OC[C@@H](C)NC(=O)[C@H](CC=C)CC(=O)N(CCO)Cc1ccccc1`, the protection from apoptosis is -3.2% (inactive).

Turning to `COc1ccc(-c2nc3cnccn3c2NC2CCCCC2)cc1-c1cccc(Cl)c1`, the protection from apoptosis is -8.81% (inactive).
